The source made the active and inactive calls. Unless noted, the rule behind the calls is not given here.
Key:
[1] = anti-His antibody binders, primary screen, artefact control for SMM control protein annotation, biochemical, small-molecule microarray, 635 nm fluorescence (AID 1128); conditions: anti-His Alexa647 antibody binding, higher = more signal;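 note: score merges feature fluorescence with signal-to-noise for each printed compound spot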
[2] = tested on: Human papillomavirus type 1a E7 protein (residues 1-88); assay: HPV1a E7 small-molecule binders, primary screen, biochemical, small-molecule microarray, residues 1-88, 635 nm (AID 1129); conditions: small-molecule microarray binding, fluorescence 635 nm; higher = more signal
[3] = molecular target: Focal adhesion kinase 1 (Homo sapiens) (UniProt Q05397); assay: small-molecule microarray binders of FAK, primary screen, biochemical, 635/667 nm fluorescence, BSA, DTT (AID 1130); conditions: PTK2 binding, 635 nm fluorescence, higher = more signal;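 note: composite of spot emission at 667 nm and signal to noise over triplicate slides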
[4] = tested on: Fibrinogen (Alexa647-labelled); assay: fibrinogen binders on compound microarrays, profiling panel, artefact control for SMM control-protein annotation, biochemical, small-molecule microarray, 635/667 nm fluorescence (AID 1131); conditions: fibrinogen-A647 binding fluorescence, higher = more signal;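 note: z-score merges 667 nm fluorescence with per-spot signal-to-noise over triplicate slides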
[5] = molecular target: Follistatin (Homo sapiens) (UniProt P19883); assay: follistatin binders on small-molecule microarrays, primary screen, biochemical, small-molecule microarray, 635/667 nm fluorescence (AID 1132); conditions: FST binding, 635 nm fluorescence, higher = more signal
[6] = molecular target: Fibroblast growth factor 2 (Homo sapiens) (UniProt P09038); assay: FGF2 binders on small-molecule microarrays, primary screen, biochemical, small-molecule microarray, 635/667 nm fluorescence (AID 1133); conditions: small-molecule microarray binding, FGF2, fluorescence 635/667; higher = more signal
[7] = mitochondrial membrane potential change in A549 cells, profiling panel, cell-based, JC-1 fluorescence, basal, 24 h, 100 nL (AID 1138); conditions: higher = more signal;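 note: A549 lung adenocarcinoma cells under basal conditions with no added stimulus; test concentration not given here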
Lefty1 = Lefty1 binders on small-molecule microarrays, primary screen, biochemical, small-molecule microarray, 635/667 nm fluorescence (AID 1139); conditions: small-molecule microarray binding, fluorescence 635/667; higher = more signal
[8] = tested on: wheat germ agglutinin (Triticum aestivum), Alexa647-labelled; assay: wheat germ agglutinin binders on compound microarrays, profiling panel, artefact control for SMM control-protein annotation, biochemical, small-molecule microarray, 635/667 nm fluorescence (AID 1140); conditions: WGA-A647 binding, 635 nm fluorescence, higher = more signal;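 note: score merges 667 nm feature emission with signal to noise over triplicate slides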
[9] = molecular target: Luciferin 4-monooxygenase (Photinus pyralis) (UniProt P08659); assay: firefly luciferase enzyme inhibitors, primary screen, biochemical, luminescence, purified enzyme, 2006 set (AID 1141); conditions: SteadyGlo luminescence, 30 min, higher = more signal, called active from +8 up or from −8 down;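 note: cell-free assay with purified firefly luciferase at 100 ng per well in PBS; test concentration not given here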
[10] = tested on: Wnt5a (protein binding on small-molecule microarray); assay: Wnt5a binders on small-molecule microarray, primary screen, biophysical, 635/667 nm fluorescence (AID 1142); conditions: 635 nm fluorescence, higher = more signal;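 note: fluorescence read at 667 nm with signal to noise per printed feature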
[11] = cell viability in Huh7 cells, primary screen, cytotoxicity control for HCV replication inhibitor project, CellTiter-Glo luminescence, basal, 48 h (AID 1143); conditions: Huh7 HCV replicon, higher = more signal, called active from +8 up or from −8 down;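 note: Huh7 hepatoma cells carrying a hepatitis C replication reporter with no stimulus; test concentration not given here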
[12] = P. aeruginosa biofilm formation inhibitors, primary screen, PAO1 strain, BacTiter-Glo luminescence, LB-PBS (AID 1144); conditions: 12 h, higher = more signal
[13] = CREB reporter modulators without forskolin, primary screen, cell-based, PC12, CRE-LacZ reporter, unstimulated (AID 1145); conditions: no forskolin, luminescence, 4.5 h, higher = more signal, called active from +8 up or from −8 down
[14] = CREB reporter modulators under forskolin, primary screen, cell-based, PC12, CRE-LacZ reporter, forskolin-stimulated (AID 1146); conditions: luminescence, 4.5 h, higher = more signal, called active from +8 up or from −8 down;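 note: PC12 cells with 6xCRE LacZ reporter stimulated by forskolin 10 µM; beta-galactosidase reporter signal reflecting CREB driven transcription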
[15] = molecular target: Streptavidin (Streptomyces avidinii) (UniProt P22629); assay: streptavidin binders on small-molecule microarray, primary screen, artefact control for SMM compound annotation, biophysical, 635/667 nm fluorescence (AID 1147); conditions: streptavidin binding, higher = more signal;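 note: signal reflects streptavidin binding to arrayed compounds as a control protein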
[16] = small-molecule binders of probe aInhba, primary screen, biochemical, small-molecule microarray, 635/667 nm fluorescence (AID 1148); conditions: higher = more signal;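 note: score merges 667nm spot fluorescence with signal-to-noise for antibody binding to printed compounds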
Torsin-1A (Homo sapiens) [17] = molecular target: Torsin-1A (Homo sapiens) (UniProt O14656); assay: torsin A binders from cell lysate, primary screen, small-molecule microarray, wild-type, 635/667 nm (AID 1149); conditions: COS7 hTOR1A-WT lysate, 635 nm fluorescence, higher = more signal
Torsin-1A (Homo sapiens) [18] = molecular target: Torsin-1A (Homo sapiens) (UniProt O14656); assay: small-molecule binders of mutant TOR1A in lysate, primary screen, cell lysate, small-molecule microarray, COS7 lysate, 635/667 nm fluorescence (AID 1150); conditions: COS7 hTOR1A mutant lysate, 635 nm fluorescence, higher = more signal;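 note: score pools 667 nm emission and signal to noise measuring lysate protein binding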
[19] = tested on: Sonic hedgehog protein (Shh); assay: small-molecule binders of Shh protein, primary screen, biochemical, small-molecule microarray, 635/667 nm fluorescence (AID 1151); conditions: small-molecule microarray binding, 635 nm fluorescence; higher = more signal;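 note: Shh protein binding to compounds spotted on small-molecule microarray slides; score combines spot fluorescence intensity with signal-to-noise across triplicate slides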

Sequence of Torsin-1A (Homo sapiens) (O14656 whole entry, looked up): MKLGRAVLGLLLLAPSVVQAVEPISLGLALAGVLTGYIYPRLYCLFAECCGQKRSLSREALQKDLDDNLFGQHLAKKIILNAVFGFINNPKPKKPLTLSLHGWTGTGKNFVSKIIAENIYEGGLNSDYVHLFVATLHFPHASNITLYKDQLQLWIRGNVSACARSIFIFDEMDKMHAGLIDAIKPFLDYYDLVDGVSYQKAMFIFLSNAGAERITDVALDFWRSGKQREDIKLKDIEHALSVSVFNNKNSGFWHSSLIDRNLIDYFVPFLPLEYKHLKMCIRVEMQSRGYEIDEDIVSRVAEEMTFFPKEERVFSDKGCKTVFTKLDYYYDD
Sequence of Streptavidin (Streptomyces avidinii) (P22629 whole entry, looked up): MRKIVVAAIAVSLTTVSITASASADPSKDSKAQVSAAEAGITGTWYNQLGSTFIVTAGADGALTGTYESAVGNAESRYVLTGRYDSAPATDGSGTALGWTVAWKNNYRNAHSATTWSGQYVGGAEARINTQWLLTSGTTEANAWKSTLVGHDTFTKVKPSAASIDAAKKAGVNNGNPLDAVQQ
Sequence of Follistatin (Homo sapiens) (P19883 whole entry, looked up): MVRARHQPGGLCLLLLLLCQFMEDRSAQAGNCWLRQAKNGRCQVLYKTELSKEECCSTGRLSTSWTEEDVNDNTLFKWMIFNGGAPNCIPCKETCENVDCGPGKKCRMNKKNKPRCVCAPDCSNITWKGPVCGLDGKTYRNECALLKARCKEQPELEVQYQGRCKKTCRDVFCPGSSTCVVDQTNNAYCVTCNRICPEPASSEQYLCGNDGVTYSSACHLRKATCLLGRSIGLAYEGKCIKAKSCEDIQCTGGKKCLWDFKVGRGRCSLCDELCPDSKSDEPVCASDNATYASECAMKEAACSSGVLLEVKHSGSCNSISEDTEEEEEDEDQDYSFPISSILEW
Sequence of Luciferin 4-monooxygenase (Photinus pyralis) (P08659 whole entry, looked up): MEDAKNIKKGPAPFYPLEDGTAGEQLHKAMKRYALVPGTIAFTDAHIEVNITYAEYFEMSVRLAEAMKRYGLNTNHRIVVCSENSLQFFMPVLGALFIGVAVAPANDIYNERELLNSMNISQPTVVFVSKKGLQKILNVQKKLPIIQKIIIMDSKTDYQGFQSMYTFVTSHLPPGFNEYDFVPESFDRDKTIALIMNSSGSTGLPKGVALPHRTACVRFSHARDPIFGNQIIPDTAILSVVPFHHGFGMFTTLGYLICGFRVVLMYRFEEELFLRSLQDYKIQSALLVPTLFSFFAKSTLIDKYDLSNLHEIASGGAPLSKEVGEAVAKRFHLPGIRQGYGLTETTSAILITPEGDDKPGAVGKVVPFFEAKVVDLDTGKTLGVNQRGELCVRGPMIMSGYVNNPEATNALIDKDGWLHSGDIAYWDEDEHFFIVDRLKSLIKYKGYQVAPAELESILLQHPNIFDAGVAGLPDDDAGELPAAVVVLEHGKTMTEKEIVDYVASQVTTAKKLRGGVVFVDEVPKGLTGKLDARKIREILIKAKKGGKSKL
Sequence of Fibroblast growth factor 2 (Homo sapiens) (P09038 whole entry, looked up): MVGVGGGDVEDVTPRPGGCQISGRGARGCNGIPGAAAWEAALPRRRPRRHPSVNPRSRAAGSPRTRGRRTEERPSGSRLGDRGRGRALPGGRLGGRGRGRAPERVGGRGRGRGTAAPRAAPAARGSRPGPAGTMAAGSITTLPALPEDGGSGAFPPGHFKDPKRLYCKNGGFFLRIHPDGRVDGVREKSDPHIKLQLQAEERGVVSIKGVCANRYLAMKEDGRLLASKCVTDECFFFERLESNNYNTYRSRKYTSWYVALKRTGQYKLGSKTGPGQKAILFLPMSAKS
Sequence of Focal adhesion kinase 1 (Homo sapiens) (Q05397 whole entry, looked up): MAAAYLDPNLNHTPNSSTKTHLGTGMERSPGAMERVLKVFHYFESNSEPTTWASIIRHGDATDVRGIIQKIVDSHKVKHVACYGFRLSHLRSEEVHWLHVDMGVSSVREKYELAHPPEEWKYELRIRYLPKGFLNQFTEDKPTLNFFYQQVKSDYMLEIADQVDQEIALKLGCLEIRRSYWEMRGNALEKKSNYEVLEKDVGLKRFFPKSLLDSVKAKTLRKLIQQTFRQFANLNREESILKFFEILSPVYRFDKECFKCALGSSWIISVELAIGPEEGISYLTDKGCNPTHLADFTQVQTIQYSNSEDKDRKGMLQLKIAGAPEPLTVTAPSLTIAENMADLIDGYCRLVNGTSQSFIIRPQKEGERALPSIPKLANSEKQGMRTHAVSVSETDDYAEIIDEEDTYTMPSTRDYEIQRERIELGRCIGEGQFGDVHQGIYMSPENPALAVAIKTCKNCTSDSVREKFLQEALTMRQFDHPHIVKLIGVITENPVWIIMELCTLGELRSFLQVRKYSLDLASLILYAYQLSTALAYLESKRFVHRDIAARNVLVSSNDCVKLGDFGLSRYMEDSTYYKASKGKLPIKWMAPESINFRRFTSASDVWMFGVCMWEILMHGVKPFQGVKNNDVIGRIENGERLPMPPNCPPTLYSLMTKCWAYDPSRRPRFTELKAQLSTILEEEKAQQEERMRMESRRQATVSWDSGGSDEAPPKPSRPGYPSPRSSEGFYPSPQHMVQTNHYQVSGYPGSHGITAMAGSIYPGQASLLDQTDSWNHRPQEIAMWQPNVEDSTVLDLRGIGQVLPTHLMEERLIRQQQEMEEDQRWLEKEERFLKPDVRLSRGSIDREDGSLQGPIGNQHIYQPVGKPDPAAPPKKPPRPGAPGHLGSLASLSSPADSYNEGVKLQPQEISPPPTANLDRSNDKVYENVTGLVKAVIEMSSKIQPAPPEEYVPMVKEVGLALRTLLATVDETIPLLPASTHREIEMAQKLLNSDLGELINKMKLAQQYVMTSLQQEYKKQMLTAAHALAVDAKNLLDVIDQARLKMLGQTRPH

COc1ccccc1CN1C(=O)c2ccccc2[C@@]2(Cc3ccccc3N(C3CC3)C2=O)[C@@H]1c1ccc(CO)cc1
composite z-score [1]: 0.131 | composite z-score [2]: -1.12 | composite z-score [3]: -0.175 | composite z-score [4]: -0.248 | composite z-score [5]: 0.253 | composite z-score [6]: -1.17 | z-score [7]: 0.111 | composite z-score (Lefty1): -0.154 | composite z-score [8]: -0.0487 | z-score [9]: -0.379 (inactive) | composite z-score [10]: -0.507 | z-score [11]: -0.0976 (inactive) | z-score [12]: 1.13 (inactive) | z-score [13]: 0.622 (inactive) | z-score [14]: -0.148 (inactive) | composite z-score [15]: -0.189 | composite z-score [16]: -0.125 | composite z-score (Torsin-1A (Homo sapiens) [17]): -1.68 | composite z-score (Torsin-1A (Homo sapiens) [18]): -0.821 | composite z-score [19]: -0.27

CCN(CC)c1ccc(N2CC=CC34O[C@@H]5/C=C\CCCOC(=O)C5[C@H]3C(=O)N(CCCCCCO)[C@@H]4C2=O)cc1 (stereo not given in full)
composite z-score [1]: 1.27 | composite z-score [2]: -0.299 | composite z-score [3]: -0.177 | composite z-score [4]: -0.801 | composite z-score [5]: -1.21 | composite z-score [6]: -0.616 | z-score [7]: 1.1 | composite z-score (Lefty1): -0.324 | composite z-score [8]: -0.22 | z-score [9]: -1.9 (inactive) | composite z-score [10]: -0.517 | z-score [11]: -0.0416 (inactive) | z-score [12]: 0.194 (inactive) | z-score [13]: 0.475 (inactive) | z-score [14]: 0.458 (inactive) | composite z-score [15]: -0.41 | composite z-score [16]: -0.0762 | composite z-score (Torsin-1A (Homo sapiens) [17]): -1.7 | composite z-score (Torsin-1A (Homo sapiens) [18]): -1.59 | composite z-score [19]: 0.216

C=C[C@H](C)[C@H](OC(=O)Nc1ccc(SC)cc1)c1ccc(O)c2ccccc12
composite z-score [1]: 0.499 | composite z-score [2]: -0.526 | composite z-score [3]: 0.209 | composite z-score [4]: -1.35 | composite z-score [5]: 1.08 | composite z-score [6]: 0.162 | z-score [7]: -1.51 | composite z-score (Lefty1): 0.192 | composite z-score [8]: -0.341 | z-score [9]: -2.89 (inactive) | composite z-score [10]: 0.081 | z-score [11]: -4.25 (inactive) | z-score [12]: -0.0275 (inactive) | z-score [13]: 0.0172 (inactive) | z-score [14]: 4.5 (inactive) | composite z-score [15]: -0.635 | composite z-score [16]: -0.154 | composite z-score (Torsin-1A (Homo sapiens) [17]): -0.252 | composite z-score (Torsin-1A (Homo sapiens) [18]): -0.0104 | composite z-score [19]: 0.73

COCCOC(=O)N1C(=O)[C@@]2(c3cc(C#Cc4ccc(OC)cc4)ccc31)[C@H](C(N)=O)[C@H]1C(=O)O[C@H](c3ccccc3)[C@H](c3ccccc3)N1[C@@H]2c1ccc(OCCO)cc1
composite z-score [1]: 1.71 | composite z-score [2]: 1.21 | composite z-score [3]: 0.398 | composite z-score [4]: 0.898 | composite z-score [5]: 1.28 | composite z-score [6]: 1.55 | z-score [7]: -1.96 | composite z-score (Lefty1): 0.997 | composite z-score [8]: 0.695 | z-score [9]: -0.297 (inactive) | composite z-score [10]: 0.608 | z-score [11]: -4.52 (inactive) | z-score [12]: -0.637 (inactive) | z-score [13]: -0.598 (inactive) | z-score [14]: -0.164 (inactive) | composite z-score [15]: 0.741 | composite z-score [16]: 0.267 | composite z-score (Torsin-1A (Homo sapiens) [17]): 0.534 | composite z-score (Torsin-1A (Homo sapiens) [18]): 0.424 | composite z-score [19]: 1.66

COC(=O)[C@]1(Cc2ccccc2CN=[N+]=[N-])N=C(c2ccc(OCCCO)cc2)O[C@@H]1c1ccccc1CN=[N+]=[N-]
composite z-score [1]: 1.12 | composite z-score [2]: 1.15 | composite z-score [3]: 0.392 | composite z-score [4]: 0.518 | composite z-score [5]: 1.17 | composite z-score [6]: 0.838 | z-score [7]: 1.02 | composite z-score (Lefty1): -0.222 | composite z-score [8]: 0.609 | z-score [9]: -1.41 (inactive) | composite z-score [10]: 0.749 | z-score [11]: -4.12 (inactive) | z-score [12]: -0.247 (inactive) | z-score [13]: 1.6 (inactive) | z-score [14]: -1.01 (inactive) | composite z-score [15]: -0.908 | composite z-score [16]: -0.0471 | composite z-score (Torsin-1A (Homo sapiens) [17]): -0.355 | composite z-score (Torsin-1A (Homo sapiens) [18]): -0.27 | composite z-score [19]: 0.353
